# According to PubChem BioAssay AID488908 (National Center for Advancing Translational Sciences (NCATS), 2010):
# Results filed as inconclusive are left out. The source made the active and inactive calls. Calls follow the shape of the dose curve; as a rule, active = well fitted inhibition curve with a large enough effect; inconclusive = small, poorly fitted or top-dose-only effect; inactive = flat fitted curve, though single readings scatter.
# Experiment: Secondary Assay for lipid storage modulators: Cytotoxcity for probe SAR
# Conditions: Drosophila S3 cells viability, CellTiter-Glo luminescence, 24 h; series mostly up to 46.1 µM; activity change, negative = cytotoxicity: at the top concentration
# Text: NIH Molecular Libraries Probe Production Centers Network [MLPCN] NIH Chemical Genomics Center [NCGC] MLPCN Grant: 1 R03 MH085686-01 Assay Submitter (PI): Beller, Mathias; Max-Planck-Institut fur Biophysikalische Chemie, Germany. NCGC Assay Overview: Storing lipids as a reservoir for energy or the anabolism of elementary metabolites is a common feature of probably all cells and is conserved from bacteria to humans. The universal cellular lipid storage organelle is the so-called lipid storage droplet (LD). Although ubiquitous, LDs share a simple structure composed of a hydrophobic core that harbors the storage lipids, which is shielded by a droplet-specific phospholipid monolayer to which proteins are attached. The current model of LD biogenesis involves an incorporation of the lipid core into the membrane leaflets of the endoplasmic reticulum (ER) followed by a subsequent budding-like maturation of a LD, which ultimately pinches off. Once released, LD volume can increase by localized lipogenesis or fusion of existing droplet. Storage lipids are re-mobilized enzymatically by lipase activity. Lipase regulation in the adipocyte is heavily studied and involves multiple components including catecholamine signaling, the LD-associated proteins Perilipin and comparative gene identification (CGI-58) and at least two lipases named hormone sensitive lipase (HSL) and adipocyte triglyceride lipase (ATGL). LD regulation outside of the adipocyte is poorly understood and only few components are known. However, there is an urgent need to learn more about ectopic fat depots as mislocalized storage of lipids, for example in the liver or muscle, is an eminent health problem associated with insulin resistance or the metabolic syndrome. We developed a laser-scanning cytometer assay to enable 1,536-well screening and combined the results of the small molecules screen with an RNAi database based on lipid storage. The compound was tested here for cytotoxcity using CellTiter-Glo.
# Assay Protocol Summary: Cytotoxcity assay was performed with embryonic Drosophila S3 cells (Bloomington Drosophila Genomics Resource Center [DGRC]). We dispensed 4 uL of cells at 1.25 x 10^6 cells/mL into Greiner solid white 1,536-well plates with a bottle-valve solenoid-based dispenser (Aurora) to obtain 5,000 cells/well. A total of 23 nL of compound solution of different concentrations were transferred to the assay plates using a Kalypsys pin tool equipped with a 1,536-pin array containing 10-nL slotted pins (FP1S10, 0.457-mm diameter, 50.8 mm long; V&P Scientific). One microliter of oleic acid (400 uM) was added, and the plate was lidded with stainless steel rubber gasket lined lids containing pinholes. After 24 hrs of incubation at 24 degrees Celsius and 95% humidity, 4 uL of CellTiter-Glo (Promega) was added to the wells. Luminescence was detected on the Perkin Elmer ViewLux.
row,Structure (SMILES),"activity change, negative = cytotoxicity"
1,CCC/C=C/C/C=C/C=C/C=N/NN=O,-22.4% (inactive)
2,CCOc1ccc(CCNC(=O)c2ccc(Oc3ccccc3)cc2)cc1OCC,-11.1% (inactive)
3,CCOc1ccc(CCNC(=O)c2ccccc2)cc1OCC,-13.3% (inactive)
4,CCOc1ccc(CCNC(=O)c2ccc(C(=O)c3ccccc3)cc2)cc1OCC,-22.2% (inactive)
5,CCOC(=O)C1CCN(C(=O)C2(NC(=O)Nc3ccccc3Cl)CCCC2)CC1,-6.46% (inactive)
